# Measured values taken from the supplement of paper PMC8728848.
# This is one part of a sample in which the strongest signals are shown more often than they occur.
# B1: Intelectin 1 (Homo sapiens), Q8WWA0 (protein)
# chain: MNQLSFLLFLIATTRGWSTDEANTYFKEWTCSSSPSLPRSCKEIKDECPSAFDGLYFLRTENGVIYQTFCDMTSGGGGWTLVASVHENDMRGKCTVGDRWSSQQGSKAVYPEGDGNWANYNTFGSAEAATSDDYKNPGYYDIQAKDLGIWHVPNKSPMQHWRNSSLLRYRTDTGFLQTLGHNLFGIYQKYPVKYGEGKCWTDNGPVIPVVYDFGDAQKTASYYSPYGQREFTAGFVQFRVFNNERAANALCAGMRVTGCNTEHHCIGGGGYFPEASPQQCGDFSGFDWSGYGTHVGYSSSREITEAAVLLFYR
# How the values were obtained:
# Test in all cases: glycan array binding signal (z-score within array); higher = stronger binding
# Conditions in all cases: glycan notation: IUPAC condensed, linker removed
# Fuc(a1-2)Gal = biological target: Fuc(a1-2)Gal
# In short: (§1)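 Columns mapping to the same glycan were averaged after glycan names were converted to IUPAC-condensed notation. The data come from 3228 arrays in the Consortium for Functional Glycomics database, limited to those with an available protein sequence. Binding is reported as a within-array Z-score averaged across arrays of one protein sequence and across linkers.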
# Fuc(a1-2)Gal(b1-3)GalNAc = biological target: Fuc(a1-2)Gal(b1-3)GalNAc
# In short: as §1
# [1] = biological target: Fuc(a1-2)Gal(b1-3)GalNAc(b1-3)Gal(a1-4)Gal(b1-4)Glc
# In short: as §1
# Fuc(a1-2)Gal(b1-3)GlcNAc = biological target: Fuc(a1-2)Gal(b1-3)GlcNAc
# In short: as §1
# [2] = biological target: Fuc(a1-2)Gal(b1-3)GlcNAc(b1-3)GalNAc
# In short: as §1
# [3] = biological target: Fuc(a1-2)Gal(b1-3)GlcNAc(b1-3)[Neu5Ac(a2-6)Gal(b1-4)GlcNAc(b1-6)]Gal(b1-4)Glc
# In short: as §1
# [4] = biological target: Fuc(a1-2)[Gal(a1-3)]Gal(b1-4)[Fuc(a1-3)]GlcNAc(b1-3)GalNAc
# In short: as §1
# [5] = biological target: Fuc(a1-2)[GalNAc(a1-3)]Gal(b1-3)GlcNAc(b1-2)Man(a1-3)[Fuc(a1-2)[GalNAc(a1-3)]Gal(b1-3)GlcNAc(b1-2)Man(a1-6)]Man(b1-4)GlcNAc(b1-4)[Fuc(a1-6)]GlcNAc
# In short: as §1
# [6] = biological target: Fuc(a1-2)[GalNAc(a1-3)]Gal(b1-4)GlcNAc(b1-3)Gal(b1-4)GlcNAc
# In short: as §1
# [7] = biological target: Fuc(a1-3)[Gal(b1-4)]GlcNAc(b1-2)Man(a1-3)[Fuc(a1-3)[Gal(b1-4)]GlcNAc(b1-2)Man(a1-6)]Man(b1-4)GlcNAc(b1-4)[Fuc(a1-6)]GlcNAc
# In short: as §1
# Gal(a1-3)GalNAc = biological target: Gal(a1-3)GalNAc
# In short: as §1
# [8] = biological target: Gal(b1-3)GalNAc(a1-3)[Fuc(a1-2)]Gal(b1-4)Glc
# In short: as §1
# [9] = biological target: Gal(b1-3)GlcNAc(b1-6)Gal(b1-4)GlcNAc
# In short: as §1
# [10] = biological target: Gal(b1-3)[Fuc(a1-4)]GlcNAc(b1-3)Gal(b1-4)GlcNAc
# In short: as §1
# [11] = biological target: Gal(b1-3)[Neu5Ac(b2-6)]GalNAc
# In short: as §1
# [12] = biological target: Gal(b1-4)GlcNAc(b1-3)Gal(b1-4)Glc
# In short: as §1
# Gal6S(b1-3)GlcNAc6S = biological target: Gal6S(b1-3)GlcNAc6S
# In short: as §1
# Gal6S(b1-4)Glc = biological target: Gal6S(b1-4)Glc
# In short: as §1
# GalNAc(b1-3)Gal = biological target: GalNAc(b1-3)Gal
# In short: as §1
# [13] = biological target: GalNAc(b1-3)Gal(a1-6)Gal(b1-4)Glc
# In short: as §1
# GalNAc(b1-3)GalNAc = biological target: GalNAc(b1-3)GalNAc
# In short: as §1
# [14] = biological target: GalNAc(b1-4)GlcNAc(b1-2)Man(a1-3)[GalNAc(b1-4)GlcNAc(b1-2)Man(a1-6)]Man(b1-4)GlcNAc(b1-4)GlcNAc
# In short: as §1
# Glc(a1-6)Glc(a1-6)Glc = biological target: Glc(a1-6)Glc(a1-6)Glc
# In short: as §1
# [15] = biological target: GlcNAc(a1-4)Gal(b1-4)GlcNAc(b1-3)Gal(b1-4)GlcNAc
# In short: as §1
# [16] = biological target: GlcNAc(a1-4)Gal(b1-4)GlcNAc(b1-3)Gal(b1-4)[Fuc(a1-3)]GlcNAc(b1-3)Gal(b1-4)[Fuc(a1-3)]GlcNAc
# In short: as §1
# [17] = biological target: GlcNAc(b1-2)Man(a1-3)[GlcNAc(b1-2)Man(a1-6)]Man(b1-4)GlcNAc(b1-4)GlcNAc
# In short: as §1
# [18] = biological target: GlcNAc(b1-2)[GlcNAc(b1-6)]Man(a1-6)[GlcNAc(b1-2)Man(a1-3)][GlcNAc(b1-4)]Man(b1-4)GlcNAc(b1-4)GlcNAc
# In short: as §1
# [19] = biological target: Man(a1-2)Man(a1-2)Man(a1-3)Man
# In short: as §1
# [20] = biological target: Man(a1-2)Man(a1-3)[Man(a1-2)Man(a1-6)]Man(a1-6)[Man(a1-2)Man(a1-2)Man(a1-3)]Man
# In short: as §1
# [21] = biological target: Man(a1-3)[Man(a1-6)]Man(a1-6)[Man(a1-3)]Man(b1-4)GlcNAc(b1-4)GlcNAc
# In short: as §1
# [22] = biological target: Neu5Ac(a2-3)Gal(b1-3)GlcNAc(b1-3)Gal(b1-4)GlcNAc
# In short: as §1
# [23] = biological target: Neu5Ac(a2-3)Gal(b1-3)[Neu5Ac(a2-3)Gal(b1-4)]GlcNAc
# In short: as §1
# [24] = biological target: Neu5Ac(a2-3)Gal(b1-3)[Neu5Ac(a2-6)]GalNAc
# In short: as §1
# [25] = biological target: Neu5Ac(a2-3)Gal(b1-4)[Fuc(a1-3)]GlcNAc(b1-3)Gal
# In short: as §1
# [26] = biological target: Neu5Ac(a2-8)Neu5Ac(a2-3)Gal(b1-4)Glc
# In short: as §1
# [27] = biological target: Neu5Ac(a2-8)Neu5Ac(a2-3)[Gal(b1-3)GalNAc(b1-4)]Gal(b1-4)Glc
# In short: as §1
# Neu5Gc(a2-6)GalNAc = biological target: Neu5Gc(a2-6)GalNAc
# In short: as §1
binder,measurement,setting,value
B1,glycan array binding signal (z-score),Fuc(a1-2)Gal,2.53
same,glycan array binding signal (z-score),Fuc(a1-2)Gal(b1-3)GalNAc,-0.327
same,glycan array binding signal (z-score),[1],0.742
same,glycan array binding signal (z-score),Fuc(a1-2)Gal(b1-3)GlcNAc,0.069
same,glycan array binding signal (z-score),[2],0.22
same,glycan array binding signal (z-score),[3],4.21
same,glycan array binding signal (z-score),[4],-0.244
same,glycan array binding signal (z-score),[5],1.21
same,glycan array binding signal (z-score),[6],-0.387
same,glycan array binding signal (z-score),[7],0.394
same,glycan array binding signal (z-score),Gal(a1-3)GalNAc,-0.41
same,glycan array binding signal (z-score),[8],0.06
same,glycan array binding signal (z-score),[9],0.042
same,glycan array binding signal (z-score),[10],1.33
same,glycan array binding signal (z-score),[11],2.22
same,glycan array binding signal (z-score),[12],0.614
same,glycan array binding signal (z-score),Gal6S(b1-3)GlcNAc6S,1.05
same,glycan array binding signal (z-score),Gal6S(b1-4)Glc,-0.449
same,glycan array binding signal (z-score),GalNAc(b1-3)Gal,2.09
same,glycan array binding signal (z-score),[13],-0.442
same,glycan array binding signal (z-score),GalNAc(b1-3)GalNAc,-0.802
same,glycan array binding signal (z-score),[14],0.358
same,glycan array binding signal (z-score),Glc(a1-6)Glc(a1-6)Glc,0.027
same,glycan array binding signal (z-score),[15],3.85
same,glycan array binding signal (z-score),[16],3.27
same,glycan array binding signal (z-score),[17],-0.457
same,glycan array binding signal (z-score),[18],0.148
same,glycan array binding signal (z-score),[19],1.53
same,glycan array binding signal (z-score),[20],-0.313
same,glycan array binding signal (z-score),[21],-0.432
same,glycan array binding signal (z-score),[22],0.545
same,glycan array binding signal (z-score),[23],-0.157
same,glycan array binding signal (z-score),[24],-0.094
same,glycan array binding signal (z-score),[25],-0.21
same,glycan array binding signal (z-score),[26],0.12
same,glycan array binding signal (z-score),[27],0.572
same,glycan array binding signal (z-score),Neu5Gc(a2-6)GalNAc,0.523
